# Test results: PubChem BioAssay (EPA / NIEHS)
# More than one record can exist for a structure, and the calls need not agree. The source made the active and inactive calls. The calls were made as follows: active = hit-call score of the fitted dose curve at least 0.9, where 1 is the maximum; inactive = score below 0.9.
# Test: BSK_3C_uPAR: BioMAP Diversity Plus: 3C Assay for Urokinase-type plasminogen activator receptor (uPAR) Biomarker Activity (AID 2282998)
# Details: BioMAP 3C HUVEC, uPAR biomarker ELISA; actives raise or lower the signal
# Protocol: BSK_3C is a cell-based, multiplexed-readout assay that uses umbilical vein endothelium, a human vascular primary cell, with measurements taken at 24 hours after chemical dosing in a 96-well plate.BSK_3CAR is an assay component measured in the BSK_3C assay. It measures uPAR antibody related to regulation of gene expression using ELISA technology.Data from the assay component BSK_3CAR was analyzed into 1 assay endpoint. This assay endpoint, BSK_3CAR, was analyzed with bidirectional fitting relative to DMSO as the negative control and baseline of activity. Using a type of binding reporter, gain or loss-of-signal activity can be used to understand changes in the signaling as they relate to the gene PLAUR. Furthermore, this assay endpoint can be referred to as a primary readout, because this assay has produced multiple assay endpoints where this one serves a signaling function. To generalize the intended target to other relatable targets, this assay endpoint is annotated to the cytokine intended target family, where the subfamily is plasmogen activator.
# The levels of cell surface (or secreted, indicated by the prefix "s") biomarker endpoints were measured by ELISA. Overt cytotoxicity to cells in confluent adherent cultures (all systems other than the BT system) was assessed by measuring total protein levels using sulforhodamine B (SRB) staining in parallel cultures at the time of biomarker measurements, indicated as SRB endpoints. For proliferation assays for adherent cell types, individual cell types are cultured at sub-confluence and relative cell numbers quantified by SRB staining at time points optimized for each system (48 h: 3C and CASM3C systems; 72 h: BT and HDF3CGF systems; 96 h: SAg system). SRB was performed by staining cells with 0.1% SRB after fixation with 10% TCA and reading wells at 560 nm.Viability and proliferation of PBMC (T cells) was quantified by Alamar Blue reduction for the SAg and BT systems. For PBMC viability (referred to as PBMC Cytotoxicity within the assay endpoint names), cells were plated (75,000/well in a 96-well plate) and then chemical samples added for 1 h before addition of activators, SEB and TSST-1 (20 ng/mL final concentration each). Cells were incubated for 90 h. Then, Alamar Blue (20 uL/well) (Invitrogen, Cat DAL1100) was added for 6 h, and the plates were read with a fluorescence microplate reader at 546/580 nm (excitation/emission). For PBMC proliferation, cells were plated and activated as above but incubated for only 16 h prior to addition of Alamar Blue. Plates were read after 6 h.
SMILES,outcome,AC50
C=C(C)[C@H]1CC=C(C)C(=O)C1,inactive,–
C1=CC2C3C=CC(C3)C2C1 (stereo not given),inactive,–
IC(I)I,inactive,–
CC(C)(C)CC(C)(C)c1ccc(OCCOCC[N+](C)(C)Cc2ccccc2)cc1,–,5 µM (active)
CN(C)C(=S)SC(=S)N(C)C,–,31.8 µM (active)
COc1cc(Cl)c(OC)cc1N,inactive,–
CCCCCC(C=O)=Cc1ccccc1,–,31.5 µM (active)
CC1(C)CCC[C@]2(C)[C@H]3CCO[C@]3(C)CC[C@@H]12,inactive,32.9 µM (active)
CCCCCCCCCCCCCCCC(=O)OC/C=C(C)/C=C/C=C(C)/C=C/C1=C(C)CCCC1(C)C,inactive,–
CN(C)C(=O)Nc1ccc(Oc2ccc(Cl)cc2)cc1,–,2.32 µM (active)
O=CN1CCOCC1,inactive,–
CS(=O)(=O)c1ccc(C2=C(c3ccccc3)C(=O)OC2)cc1,inactive,–
CCOC(=O)C(C#N)=C(c1ccccc1)c1ccccc1,inactive,–
CC(=O)Nc1ccc(C(=O)CCl)cc1,–,9.48 µM (active)
O=C(Nc1ccc2c(O)c(N=Nc3ccc(N=Nc4ccc(S(=O)(=O)O)cc4)cc3)c(S(=O)(=O)O)cc2c1)c1ccccc1,inactive,–
COc1ccc(CCN2CCC(Nc3nc4ccccc4n3Cc3ccc(F)cc3)CC2)cc1,–,5 µM (active)
C=CC(C)(O)CCC=C(C)C (stereo not given),inactive,–
CC(=O)C1(C)CC2=C(CCCC2(C)C)CC1C (stereo not given),–,8.27 µM (active)
CSCCC=O,inactive,–
CCC(C)c1cc([N+](=O)[O-])cc([N+](=O)[O-])c1OC(=O)OC(C)C (stereo not given),–,11.3 µM (active)

SMILES,outcome,AC50
CS(=O)(=O)OCCCCOS(C)(=O)=O,inactive,–
CC(=O)c1c(C)c([N+](=O)[O-])c(C(C)(C)C)c([N+](=O)[O-])c1C,inactive,–
O=C1OC2(c3ccccc31)c1ccc(O)c(Br)c1Oc1c2ccc(O)c1Br,–,20 µM (active)
CCCCCCC(CO)CCCC (stereo not given),inactive,–
CC1(C)C2=CCCC(C)(C)[C@]23CC[C@H]1C3,–,36.4 µM (active)
C=C(C)C(=O)OCCOCCOCCOC(=O)C(=C)C,inactive,–
C=C(C)C(=O)OCC(CC)(COC(=O)C(=C)C)COC(=O)C(=C)C,inactive,–
CCCCOC(=O)CCCCCCCC(=O)OCCCC,inactive,–
C=C(C)C(=O)OCCOCCOCCOCCOC(=O)C(=C)C,inactive,–
c1ccc2cc(Nc3ccc(Nc4ccc5ccccc5c4)cc3)ccc2c1,inactive,–
COc1ccc(OC)c(N=Nc2c(O)ccc3ccccc23)c1,–,12.2 µM (active)
CCN(CC)C(=O)N(CC)CC,inactive,–
Clc1cc(Cl)c(-c2c(Cl)c(Cl)cc(Cl)c2Cl)cc1Cl,–,17.1 µM (active)
CC=Cc1ccc(OCC)c(O)c1,inactive,–
Cc1cc(CCC(=O)OCCOCCOCCOC(=O)CCc2cc(C)c(O)c(C(C)(C)C)c2)cc(C(C)(C)C)c1O,–,17.8 µM (active)
c1ccc(CCc2ccccc2)cc1,–,36.7 µM (active)
c1ccc(Oc2ccccc2)cc1,–,30.6 µM (active)
O=C1c2ccccc2C(=O)c2c(O)ccc(O)c21,–,3.02 µM (active)
C[C@@H]1CCN(C(=O)[C@H](CCCN=C(N)N)NS(=O)(=O)c2cccc3c2NC[C@H](C)C3)[C@@H](C(=O)O)C1,inactive,–
